Assays:
Test in all cases: DAPPL (digital affinity profiling via proximity ligation, sequencing); 10 mM Tris-HCl pH 7.5, 50 mM NaCl, 1 mM DTT, 4% glycerol, room temperature, 30 min; GST-TFs on glutathione beads, 16-mer random dsDNA library, 0.1% formaldehyde crosslink after washing; high values mean tight binding
Details in all cases: protein: recombinant; tags: N-terminal GST; dsDNA, one strand shown
FLI1 = target: T1, FLI1 (Homo sapiens, UniProt Q01543 1-452)
T1 sequence: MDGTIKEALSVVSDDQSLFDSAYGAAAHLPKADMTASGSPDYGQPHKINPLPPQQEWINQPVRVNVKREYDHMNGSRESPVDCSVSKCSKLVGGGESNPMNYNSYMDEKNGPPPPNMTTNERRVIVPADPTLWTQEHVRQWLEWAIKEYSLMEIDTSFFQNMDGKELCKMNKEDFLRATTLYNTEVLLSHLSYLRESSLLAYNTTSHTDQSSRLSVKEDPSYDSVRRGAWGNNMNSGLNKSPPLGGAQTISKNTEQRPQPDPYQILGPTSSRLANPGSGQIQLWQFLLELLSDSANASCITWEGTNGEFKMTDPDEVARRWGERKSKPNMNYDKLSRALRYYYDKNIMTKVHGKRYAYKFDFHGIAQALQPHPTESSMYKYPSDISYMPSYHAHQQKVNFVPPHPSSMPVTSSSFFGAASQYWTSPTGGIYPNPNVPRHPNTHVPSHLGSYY
Outline: (§1)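 In yeast, human transcription factors were expressed with a GST fusion, then pulled down on glutathione beads and given DNA barcodes. Pooled with a tag-only sample, they were exposed to 200 nmole of a 16-mer random double-stranded DNA library (Tris/NaCl/DTT/glycerol buffer, room temperature, 30 min), washed, crosslinked with 0.1% formaldehyde, proximity-ligated using BsaI/T4 ligase for 1 h at 37 °C, PCR-amplified and read on an Illumina NextSeq500. Each hexamer's frequency of reads for a factor, divided by the matching frequency for the tag-only sample, gives the binding signal.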

ELK1 = target: T2, ELK1 (Homo sapiens, UniProt P19419 1-428)
T2 sequence: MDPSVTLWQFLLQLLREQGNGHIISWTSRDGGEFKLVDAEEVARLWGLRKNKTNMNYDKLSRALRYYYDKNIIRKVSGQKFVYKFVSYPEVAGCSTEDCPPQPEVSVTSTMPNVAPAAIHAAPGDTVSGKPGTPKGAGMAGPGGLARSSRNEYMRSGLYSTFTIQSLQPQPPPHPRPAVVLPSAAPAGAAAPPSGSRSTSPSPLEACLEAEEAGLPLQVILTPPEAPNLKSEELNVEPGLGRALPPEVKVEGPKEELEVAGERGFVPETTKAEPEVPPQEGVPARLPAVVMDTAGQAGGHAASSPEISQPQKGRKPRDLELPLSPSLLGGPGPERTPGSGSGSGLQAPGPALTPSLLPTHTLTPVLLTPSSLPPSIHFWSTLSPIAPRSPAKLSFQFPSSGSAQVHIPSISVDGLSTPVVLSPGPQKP
Outline: as §1

GABPA = target: T3, GABPA (Homo sapiens, UniProt Q06546 1-454)
T3 sequence: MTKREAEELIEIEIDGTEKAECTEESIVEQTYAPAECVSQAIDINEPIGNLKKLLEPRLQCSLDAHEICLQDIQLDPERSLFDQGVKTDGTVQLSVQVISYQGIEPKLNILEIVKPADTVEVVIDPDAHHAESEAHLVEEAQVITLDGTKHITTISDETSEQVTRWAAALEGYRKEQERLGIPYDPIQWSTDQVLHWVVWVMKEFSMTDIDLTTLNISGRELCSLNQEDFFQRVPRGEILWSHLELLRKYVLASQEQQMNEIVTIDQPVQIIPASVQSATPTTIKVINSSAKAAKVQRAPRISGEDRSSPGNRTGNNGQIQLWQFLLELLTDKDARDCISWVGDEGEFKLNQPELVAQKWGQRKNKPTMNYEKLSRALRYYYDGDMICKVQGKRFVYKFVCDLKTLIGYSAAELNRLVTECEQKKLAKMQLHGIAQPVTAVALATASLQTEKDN
Outline: as §1

ERG = target: T4, ERG (Homo sapiens, UniProt P11308 1-479)
T4 sequence: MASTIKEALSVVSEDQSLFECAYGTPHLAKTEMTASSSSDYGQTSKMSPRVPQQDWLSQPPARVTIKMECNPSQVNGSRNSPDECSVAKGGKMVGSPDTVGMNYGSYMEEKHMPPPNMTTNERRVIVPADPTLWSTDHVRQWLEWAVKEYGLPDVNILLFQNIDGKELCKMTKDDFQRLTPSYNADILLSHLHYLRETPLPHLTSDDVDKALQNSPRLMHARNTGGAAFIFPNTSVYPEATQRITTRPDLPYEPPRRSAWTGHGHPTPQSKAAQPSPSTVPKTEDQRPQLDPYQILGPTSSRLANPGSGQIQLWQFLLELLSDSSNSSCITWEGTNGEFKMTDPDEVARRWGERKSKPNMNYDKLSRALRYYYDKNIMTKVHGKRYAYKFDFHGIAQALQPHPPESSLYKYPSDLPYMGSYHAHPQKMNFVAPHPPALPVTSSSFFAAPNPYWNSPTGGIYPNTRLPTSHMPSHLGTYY
Outline: as §1

ELF1 = ELF1 (Homo sapiens, UniProt P32519 1-619)
Outline: as §1

EHF = target: T5, EHF (Homo sapiens, UniProt Q9NZC4 1-300)
T5 sequence: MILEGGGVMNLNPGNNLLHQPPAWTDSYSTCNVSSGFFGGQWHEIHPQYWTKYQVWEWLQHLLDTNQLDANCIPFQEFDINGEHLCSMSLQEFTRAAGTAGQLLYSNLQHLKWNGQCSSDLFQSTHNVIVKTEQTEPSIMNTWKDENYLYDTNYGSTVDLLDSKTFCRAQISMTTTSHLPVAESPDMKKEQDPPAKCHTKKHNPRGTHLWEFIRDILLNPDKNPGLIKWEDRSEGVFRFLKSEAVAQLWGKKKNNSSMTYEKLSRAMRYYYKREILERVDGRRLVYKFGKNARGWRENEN
Outline: as §1

SPI1 = SPI1 (Homo sapiens, UniProt P17947 1-270)
Outline: as §1

SPIB = SPIB (Homo sapiens, UniProt Q01892 1-262)
Outline: as §1

ELK3 = target: T6, ELK3 (Homo sapiens, UniProt P41970 1-407)
T6 sequence: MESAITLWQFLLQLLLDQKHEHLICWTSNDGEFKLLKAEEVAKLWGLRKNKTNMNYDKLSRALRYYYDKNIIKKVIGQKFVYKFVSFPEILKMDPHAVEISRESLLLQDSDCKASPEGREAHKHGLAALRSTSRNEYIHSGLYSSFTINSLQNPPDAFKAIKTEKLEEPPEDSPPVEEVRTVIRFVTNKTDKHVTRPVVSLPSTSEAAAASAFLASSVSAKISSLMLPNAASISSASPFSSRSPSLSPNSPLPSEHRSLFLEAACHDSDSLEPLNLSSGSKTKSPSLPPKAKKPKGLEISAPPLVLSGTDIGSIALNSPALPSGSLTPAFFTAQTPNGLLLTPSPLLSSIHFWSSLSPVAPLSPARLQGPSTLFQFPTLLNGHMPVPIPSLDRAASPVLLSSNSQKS
Outline: as §1

Chain of SPIB (Q01892 whole entry): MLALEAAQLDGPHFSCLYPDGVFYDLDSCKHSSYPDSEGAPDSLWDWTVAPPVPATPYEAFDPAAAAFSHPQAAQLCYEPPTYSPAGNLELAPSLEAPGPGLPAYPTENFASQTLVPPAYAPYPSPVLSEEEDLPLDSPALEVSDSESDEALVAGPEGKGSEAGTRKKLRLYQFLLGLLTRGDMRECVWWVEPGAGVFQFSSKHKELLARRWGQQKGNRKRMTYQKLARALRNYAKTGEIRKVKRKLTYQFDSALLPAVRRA
Chain of ELF1 (P32519 whole entry): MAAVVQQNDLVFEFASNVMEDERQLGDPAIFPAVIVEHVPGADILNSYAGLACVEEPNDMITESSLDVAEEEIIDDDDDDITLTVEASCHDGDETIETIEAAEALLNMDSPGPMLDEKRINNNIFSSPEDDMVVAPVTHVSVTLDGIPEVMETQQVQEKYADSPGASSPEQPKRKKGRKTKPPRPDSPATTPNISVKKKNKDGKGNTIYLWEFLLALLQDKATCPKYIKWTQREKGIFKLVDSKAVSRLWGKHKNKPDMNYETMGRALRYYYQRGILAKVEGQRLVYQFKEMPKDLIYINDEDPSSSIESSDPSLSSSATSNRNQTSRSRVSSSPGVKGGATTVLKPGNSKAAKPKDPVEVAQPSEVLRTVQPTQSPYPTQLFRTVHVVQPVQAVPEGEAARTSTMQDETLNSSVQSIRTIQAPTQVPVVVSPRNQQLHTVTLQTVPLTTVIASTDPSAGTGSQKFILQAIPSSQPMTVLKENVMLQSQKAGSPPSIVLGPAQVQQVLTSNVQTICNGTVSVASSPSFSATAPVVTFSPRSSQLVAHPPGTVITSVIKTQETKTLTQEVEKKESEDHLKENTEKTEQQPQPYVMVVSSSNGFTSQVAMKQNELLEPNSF

Sequence | binding signal (FLI1) | binding signal (ELK1) | binding signal (GABPA) | binding signal (ERG) | binding signal (ELF1) | binding signal (EHF) | binding signal (SPI1) | binding signal (SPIB) | binding signal (ELK3)
TCCCCT | 1.59 fold enrichment (6-mer frequency, TF over GST control) | 1.66 fold enrichment (6-mer frequency, TF over GST control) | 1.61 fold enrichment (6-mer frequency, TF over GST control) | 1.72 fold enrichment (6-mer frequency, TF over GST control) | 1.74 fold enrichment (6-mer frequency, TF over GST control) | 1.67 fold enrichment (6-mer frequency, TF over GST control) | 2.29 fold enrichment (6-mer frequency, TF over GST control) | 1.8 fold enrichment (6-mer frequency, TF over GST control) | 1.86 fold enrichment (6-mer frequency, TF over GST control)
AAATGA | 1.23 fold enrichment (6-mer frequency, TF over GST control) | 1.32 fold enrichment (6-mer frequency, TF over GST control) | 1.26 fold enrichment (6-mer frequency, TF over GST control) | 1.3 fold enrichment (6-mer frequency, TF over GST control) | 1.26 fold enrichment (6-mer frequency, TF over GST control) | 1.23 fold enrichment (6-mer frequency, TF over GST control) | 1.45 fold enrichment (6-mer frequency, TF over GST control) | 1.37 fold enrichment (6-mer frequency, TF over GST control) | 1.26 fold enrichment (6-mer frequency, TF over GST control)
ATCACC | 1.17 fold enrichment (6-mer frequency, TF over GST control) | 1.18 fold enrichment (6-mer frequency, TF over GST control) | 1.13 fold enrichment (6-mer frequency, TF over GST control) | 1.14 fold enrichment (6-mer frequency, TF over GST control) | 1.19 fold enrichment (6-mer frequency, TF over GST control) | 1.1 fold enrichment (6-mer frequency, TF over GST control) | 1.11 fold enrichment (6-mer frequency, TF over GST control) | 1.03 fold enrichment (6-mer frequency, TF over GST control) | 1.27 fold enrichment (6-mer frequency, TF over GST control)
TACCAT | 1.22 fold enrichment (6-mer frequency, TF over GST control) | 1.09 fold enrichment (6-mer frequency, TF over GST control) | 1.19 fold enrichment (6-mer frequency, TF over GST control) | 1.17 fold enrichment (6-mer frequency, TF over GST control) | 1.23 fold enrichment (6-mer frequency, TF over GST control) | 1.11 fold enrichment (6-mer frequency, TF over GST control) | 1.15 fold enrichment (6-mer frequency, TF over GST control) | 1.21 fold enrichment (6-mer frequency, TF over GST control) | 1.21 fold enrichment (6-mer frequency, TF over GST control)
CATTTT | 1.24 fold enrichment (6-mer frequency, TF over GST control) | 1.04 fold enrichment (6-mer frequency, TF over GST control) | 1.23 fold enrichment (6-mer frequency, TF over GST control) | 1.14 fold enrichment (6-mer frequency, TF over GST control) | 1.18 fold enrichment (6-mer frequency, TF over GST control) | 1.16 fold enrichment (6-mer frequency, TF over GST control) | 1.39 fold enrichment (6-mer frequency, TF over GST control) | 1.23 fold enrichment (6-mer frequency, TF over GST control) | 1.15 fold enrichment (6-mer frequency, TF over GST control)
TTTGCG | 1.27 fold enrichment (6-mer frequency, TF over GST control) | 1.29 fold enrichment (6-mer frequency, TF over GST control) | 1.26 fold enrichment (6-mer frequency, TF over GST control) | 1.14 fold enrichment (6-mer frequency, TF over GST control) | 1.27 fold enrichment (6-mer frequency, TF over GST control) | 1.19 fold enrichment (6-mer frequency, TF over GST control) | 1.32 fold enrichment (6-mer frequency, TF over GST control) | 1.19 fold enrichment (6-mer frequency, TF over GST control) | 1.11 fold enrichment (6-mer frequency, TF over GST control)
AAACCC | 1.26 fold enrichment (6-mer frequency, TF over GST control) | 1.32 fold enrichment (6-mer frequency, TF over GST control) | 1.22 fold enrichment (6-mer frequency, TF over GST control) | 1.25 fold enrichment (6-mer frequency, TF over GST control) | 1.32 fold enrichment (6-mer frequency, TF over GST control) | 1.27 fold enrichment (6-mer frequency, TF over GST control) | 1.22 fold enrichment (6-mer frequency, TF over GST control) | 1.34 fold enrichment (6-mer frequency, TF over GST control) | 1.36 fold enrichment (6-mer frequency, TF over GST control)
ATATCC | 2.59 fold enrichment (6-mer frequency, TF over GST control) | 2.88 fold enrichment (6-mer frequency, TF over GST control) | 2.45 fold enrichment (6-mer frequency, TF over GST control) | 3.33 fold enrichment (6-mer frequency, TF over GST control) | 2.56 fold enrichment (6-mer frequency, TF over GST control) | 2.58 fold enrichment (6-mer frequency, TF over GST control) | 2.43 fold enrichment (6-mer frequency, TF over GST control) | 2.82 fold enrichment (6-mer frequency, TF over GST control) | 2.72 fold enrichment (6-mer frequency, TF over GST control)

From PMC7862700, “An all-to-all approach to the identification of sequence-specific readers for epigenetic DNA modifications on cytosine”
